# Data from PubChem BioAssay AID1030 (National Center for Advancing Translational Sciences (NCATS), 2008).
# “And” between values parts separate entries of the source, which are not always exact repeats. Equal entries are not always repeated. Hit rate of the full screen: of about 220,000 compounds, about 16,000 (7.3%) were called active. About 25% were inconclusive and are not listed. Calls follow the shape of the dose curve; as a rule, active = well fitted inhibition curve with a large enough effect (not every such curve was filed as active); inconclusive = small, poorly fitted or top-dose-only effect, or another doubt; inactive = no such curve, though single readings can be large or run the other way. Only a selection was taken, and actives are over-represented in it overall. Some structures have more than one record in an assay (separate samples or runs), and their calls can disagree.
# Molecular target: Aldehyde dehydrogenase 1A1 (Homo sapiens) (UniProt P00352)
# Sequence (P00352 whole entry, looked up): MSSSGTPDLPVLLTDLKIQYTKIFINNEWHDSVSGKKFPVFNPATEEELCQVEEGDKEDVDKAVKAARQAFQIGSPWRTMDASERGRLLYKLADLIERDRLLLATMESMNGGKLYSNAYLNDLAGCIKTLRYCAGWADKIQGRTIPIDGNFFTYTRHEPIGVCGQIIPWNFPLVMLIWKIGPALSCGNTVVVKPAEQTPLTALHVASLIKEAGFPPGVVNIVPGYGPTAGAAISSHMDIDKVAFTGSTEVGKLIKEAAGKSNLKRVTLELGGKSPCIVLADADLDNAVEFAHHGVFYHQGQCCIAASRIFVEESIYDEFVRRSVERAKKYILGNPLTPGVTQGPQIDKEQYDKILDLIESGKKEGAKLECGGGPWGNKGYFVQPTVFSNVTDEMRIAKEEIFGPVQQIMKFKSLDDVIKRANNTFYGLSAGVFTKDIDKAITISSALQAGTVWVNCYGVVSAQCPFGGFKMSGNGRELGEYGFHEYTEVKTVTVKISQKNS
# Assay: qHTS Assay for Inhibitors of Aldehyde Dehydrogenase 1 (ALDH1A1);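 as to activity, negative = inhibition: plate controls were no enzyme wells and a reference inhibitor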
# Details: Purified ALDH1A1, NADH fluorescence, propionaldehyde substrate; series mostly up to 75.3 µM; activity, negative = inhibition: at the top concentration
# Potency is read from the fitted curve at half-maximal effect.
SMILES,"activity, negative = inhibition",Potency
CCCNC(=O)c1c(Cl)cnn1-c1ccc(C)cc1,0.157% (inactive),
O=C(N/N=C/c1ccco1)c1ccc(NC(=O)C2CC2)cc1,-3.27% (inactive),
CCn1c(-c2cc(OC)ccc2OC)csc1=Nc1c(C)n(C)n(-c2ccccc2)c1=O,,22.4 µM (active)
Cc1cccc(C)c1NC(=O)CSc1ccc([N+](=O)[O-])cn1,5.34% (inactive),
Nc1ccc(C(=O)OCC(=O)NC2CCS(=O)(=O)C2)cc1[N+](=O)[O-] (configuration not stated),-0.662% (inactive),
CC(C)C1N=C2c3ccccc3N=C(SCC(=O)c3ccc(O)c(O)c3)N2C1=O (configuration not stated),,0.631 µM (active)
COc1ccc(CCNC(=O)c2ccc(CS(=O)(=O)c3ccc(Br)cc3)o2)cc1OC,21.2% (inactive),
Cc1ccc(/C=N\n2c(-c3ccccc3)n[nH]c2=S)s1,-14.3% (inactive),
COc1cc(OC)cc(C(=O)NC(=S)N2CCN(c3ccc(C(F)(F)F)cc3[N+](=O)[O-])CC2)c1,2.52% (inactive),
COc1ccc(C2=NN(c3nc4ccccc4s3)C(=O)C2)cc1,4.17% (inactive),
CCOC(=O)c1c(NC(=O)C2(C)Cc3ccccc3C(=O)O2)sc2c1CCCC2 (configuration not stated),23.1% (inactive),
Cc1c(CCOC(=O)c2cc([N+](=O)[O-])ccc2Cl)sc[n+]1CCCCS(=O)(=O)[O-],-8.66% (inactive),
CCCOc1ccc(N2C(=O)CC(N(CCc3ccc(S(N)(=O)=O)cc3)C(C)=O)C2=O)cc1 (configuration not stated),-10.9% (inactive),
O=[N+]([O-])c1cccc(/C([O-])=C(/C(=S)Nc2ccccc2F)[n+]2ccccc2)c1,,22.4 µM (active)
O=C1NC2(CCCCCC2)C(=O)N1CCS(=O)(=O)Oc1ccccc1,-2.26% (inactive),
Cc1cc(CNC(=O)c2cccc([N+](=O)[O-])c2)c2ccccc2n1,1.21% (inactive),
O=C(NCc1ccc2c(c1)OCO2)C1CCCN(S(=O)(=O)c2cccs2)C1 (configuration not stated),-11.1% (inactive),
CCc1nnc(NC(=O)CSc2nnnn2-c2cccc(C(C)=O)c2)s1,0.744% (inactive),
CC(OC(=O)CNS(=O)(=O)/C=C/c1ccccc1)C(=O)Nc1ccc(S(=O)(=O)N2CCCC2)cc1 (configuration not stated),,1.26 µM (active)
S=c1[nH]ccn1-c1ccc(Cl)cc1,-9.08% (inactive),
CCCCCC(=O)NC(=S)NNC(=O)c1ccc([N+](=O)[O-])cc1,,14.1 µM (active)
CCOC(=O)c1c(-c2ccccc2)csc1NC(=S)NC(=O)c1ccccc1,-3.67% (inactive),
C=CC1=C2C=C(C3CC3)N(CC(C)C)C=C2C(=O)C(C)(OC(=O)c2ccco2)C1=O (configuration not stated),-1.97% [at 13.5 µM] (inactive),
O=C(CCN1C(=O)C2C3C=CC(C3)C2C1=O)Oc1ccc2ccccc2c1 (configuration not stated),-9.74% (inactive),
O=C(O)c1ccccc1-c1ccccc1C(=O)Nc1nccs1,-6.84% (inactive),
COc1ccc(CCNC(=O)C(=O)NCc2ccccc2C)cc1OC,8.53% (inactive),

SMILES,"activity, negative = inhibition",Potency
COc1ccc(N=C2SC(C(=O)Nc3ccc(F)cc3)CC(=O)N2C)cc1 (configuration not stated),2.05% (inactive),
COC(=O)c1cccnc1NC(=S)NC(C)C,1.85% (inactive),
Cc1ccc(C)c(CSc2nc(-c3ccco3)nc3c2c(=O)n(C)c(=O)n3C)c1,2% (inactive),
CCN(CC)C(=O)Cn1cc(S(=O)(=O)CC(=O)NCc2ccc3c(c2)OCO3)c2ccccc21,-3.66% (inactive),
Cc1cnc(C(=O)OCC(=O)N2CCc3ccccc32)cn1,,3.16 µM (active)
Cc1ccc(NC(=O)Nc2cccc(C(F)(F)F)c2)nc1,-7.02% (inactive),
O=C(O)CS/C(=C\c1ccc(F)cc1)c1nc2ccccc2s1,9.19% (inactive),
COc1cc(CC(=O)N/N=C/c2ccccc2)c([N+](=O)[O-])cc1OC,-4.67% (inactive),
COc1ccc(-c2nc(-c3ccccc3)oc2Nc2ccc3ccccc3c2)cc1,-9.62% (inactive),
O=C(c1ccc(F)cc1)C1CCN(Cc2cn[nH]c2-c2ccccc2)CC1,-3.53% (inactive),
COCCCNCC(=O)Nc1sc(C)c(C)c1C(=O)OC,,11.2 µM (active)
COc1ccccc1-n1nnnc1S(=O)(=O)Cc1ccc(Cl)cc1,,2.51 µM (active)
CCN(CC)S(=O)(=O)c1cccc(-c2n[nH]c(=S)n2/N=C/c2ccc(C(=O)OC)cc2)c1,,22.4 µM (active)
Cc1cccc(NC(=O)Nc2ccc3c(c2)OCO3)n1,-5.97% (inactive),
COc1ccc(/C=N/NC(=O)Cn2cc(C(F)(F)F)ccc2=O)cc1,9.76% (inactive),
CCOc1ccc(CN(Cc2ccco2)C(c2cccs2)c2nnnn2C(C)(C)C)cc1 (configuration not stated),-9.85% (inactive),
COC(=O)[C@H](C)[C@H]1C[C@]1(C)[C@H](NC(=O)OCc1ccccc1)c1ccccc1,,inactive and 22.4 µM (active)
CC(=O)Cc1nsc(NC(=O)c2ccc(Cl)cc2Cl)n1,1.32% (inactive),
CCn1cc(C(=O)NCCCN2CCCCCC2)c(=O)c2cc(S(=O)(=O)N3CCc4ccccc4C3)ccc21,,7.94 µM (active)
COc1ccccc1-n1ccnc1SCC(=O)NC(C)(C)C,3.5% (inactive),
CCc1c(C)sc(NC(=O)/C=C/c2ccc3c(c2)OCO3)c1C(=O)OC,-7.92% (inactive),
Cc1ccc(S(=O)(=O)NCCC(c2ccccc2)c2ccccc2)cc1C(=O)O,4.12% (inactive),
CC(=O)Nc1ccc(NC(=O)COc2ncnc3ccccc23)cc1,3.32% (inactive),
COc1cccc(CNC(=O)CCC2CCCN(Cc3ccc(OC(F)F)cc3)C2)c1 (configuration not stated),8.18% (inactive),
NS(=O)(=O)c1ccc(NC(=S)NC(=O)c2cccnc2)cc1,3.62% (inactive),
COc1ccc(C(=O)N(Cc2ccc(N(C)C)cc2)C2CCS(=O)(=O)C2)cc1 (configuration not stated),,5.62 µM (active)
